Source: PubChem BioAssay AID624256 (NMMLSC, 2012)
Hit rate of the full screen: of about 360,000 compounds, about 3,700 (1%) were called active. About 2% were inconclusive and are not listed.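 Rule for the calls: active = normalized GFP-positive differentiation at or above the plate's own cutoff, the solvent-only control mean plus 3 SD; inconclusive = no clear call, values can overlap the other calls; inactive = the rest.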 This excerpt belongs to a sample that is enriched for actives.

test: induction of myeloid progenitor differentiation, primary screen, cell-based, flow cytometry, MLPCN library (AID 624256); settings: ER-HoxA9 myeloid progenitors, lysozyme-GFP differentiation, at 10 µM; GFP+ MAC1+ double positive: measured here: differentiation confirmed by MAC1 staining, stronger effect = higher value; normalized GFP-positive differentiation: stronger effect = higher value;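 for GFP+ MAC1+ double positive: cells exposed to compound for four days before flow analysis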;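 for normalized GFP-positive differentiation: cells exposed to compound for four days before flow analysis; 0% = DMSO wells and 100% = fulvestrant positive control at 5 µM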

Row | Compound | GFP+ MAC1+ double positive [%] | outcome | normalized GFP-positive differentiation
1 | CCCCn1c(N)c(N(CC)C(=O)c2ccc(N(C)S(=O)(=O)c3ccc(C)cc3)cc2)c(=O)[nH]c1=O | 1.1 | inactive | –
2 | OCCC#Cc1ccc(N2C(c3ccsc3)=Cc3ccc(F)cc3C2c2c[nH]c3ccccc23)cc1 (stereo unspecified) | 2 | – | 16.8% (active)
3 | O=C(NCc1ccccn1)[C@@H]1CCCN1C(=O)[C@@H]1CCCN1C(=O)c1ccccc1 | 1.4 | inactive | –
4 | CCCCC[C@H](C)N1C[C@@H](COCc2ccccc2)Oc2cc(N3CC[C@@H](N(C)C)C3)ccc2S1(=O)=O | 1.2 | inactive | –
5 | c1ccc2c(CCN3CCNC[C@H]3Cc3cccc4ccccc34)cccc2c1 | 6 | inactive | –
6 | CCc1ccc(C(=O)OCC(=O)Nc2cccc(S(=O)(=O)NC3=NCCCCC3)c2)cc1 | 0.1 | inactive | –
7 | Nc1nc(Nc2ccccc2F)nc(NC2CCCCC2)c1[N+](=O)[O-] | 5.3 | – | 25.3% (active)
8 | COCCNc1ncnc2c1ncn2[C@H]1CN(CCN2CCOCC2)C[C@@H](CO)O1 | 1.1 | inactive | –
9 | CN(C)CCNC(=O)/C(=C/c1cccc([N+](=O)[O-])c1)NC(=O)c1ccccc1 | 0.5 | inactive | –
10 | O=C(Nc1cccc(C(F)(F)F)c1)c1ccc(N2CCNCC2)c([N+](=O)[O-])c1 | 0.4 | inactive | –
11 | Cc1c(-c2ccccc2)cn2c1-c1ccc(C)n1CC2 | 1.4 | – | 31.7% (active)
12 | Cc1cccc(OCC(=O)Nc2ccccc2F)c1 | 0.3 | inactive | –
13 | COc1ccc(Cn2c(=O)oc3ccccc32)cc1 | 0.5 | inactive | –
14 | CCc1nc2c(OCCOc3ccc(F)cc3)cccn2c1N(C)C(=O)c1ccccc1F | 0.6 | inactive | –
15 | CCCCCNC(=O)C(c1ccc(OC)cc1)n1c(=O)c(-c2ccccc2)nc2ccccc21 (stereo unspecified) | 2.6 | inactive | –
16 | CS(=O)(=O)N1CCN(c2ccc(C(=O)NC3C4CC5CC(C4)CC3C5)cc2[N+](=O)[O-])CC1 (stereo unspecified) | 1 | inactive | –
17 | O=C(CN1CCN(C(=O)c2ccco2)CC1)Nc1ccc(Cl)c(C(F)(F)F)c1 | 0.9 | inactive | –
18 | COCCn1c(=S)[nH]c2cc(C(=O)NCCc3ccc(OC)c(OC)c3)ccc2c1=O | 2.7 | inactive | –
19 | CC1=C(C(=O)N(C(C)C)C(C)C)CC(CC(=O)NCCCCc2ccccc2)C(=O)N1CCC1=CCCCC1 (stereo unspecified) | 1 | inactive | –
20 | Cc1ccc(-c2nc(C#N)c(NCCCn3ccnc3)o2)cc1 | 2.5 | – | 10.9% (active)
21 | CCOc1nc(-c2ccc(OC)cc2)ccc1-c1noc(-c2cc(OC)c(OC)c(OC)c2)n1 | 26.5 | – | 69% (active)
22 | COc1cc(-c2n[nH]c(=S)n2Cc2ccccc2)cc(OC)c1OC | 22.5 | – | 297% (active)

Row | Compound | GFP+ MAC1+ double positive [%] | outcome | normalized GFP-positive differentiation
23 | O=c1[nH][nH]c2c1[C@H](c1ccc(Cl)cc1)O[C@H](CCc1ccccc1)C2 | 0.6 | inactive | –
24 | O=C1C=CN2CCCC2CC1 (stereo unspecified) | 1.2 | – | 7.96% (active)
25 | CCCc1nc(NCc2ccc3c(c2)OCO3)c2nnn(Cc3ccccc3Cl)c2n1 | 0.8 | inactive | –
26 | CSCCC(NS(=O)(=O)c1ccc(C)cc1)C(=O)N1CCCC1 (stereo unspecified) | 1.3 | inactive | –
27 | COc1ccc(-c2ccc(C(=O)NCCN3CCOCC3)c3occc23)c(C)c1 | 1 | inactive | –
28 | CC(=O)c1c(C)[nH]c(C(=O)NCc2ccc(C)cc2)c1C | 1.3 | inactive | –
29 | CC(=O)C[C@@H]1OC[C@H](C)N1S(=O)(=O)c1ccc(C)cc1 | 3 | inactive | –
30 | CCOC(=O)C1CCCN(C(=O)c2cccc3ccccc23)CC1 (stereo unspecified) | 1.7 | inactive | –
31 | COc1ccc(CCNC(=O)/C(C#N)=C2\N=C(NC(=O)c3cccs3)c3ccccc32)cc1 | 0.9 | – | 28.9% (active)
32 | CC(C)c1ccc(-c2noc(C3CCCN(S(C)(=O)=O)C3)n2)cc1 (stereo unspecified) | 2.8 | inactive | –
33 | CCCCCCCCN1C(=O)[C@H](CC(=O)NCc2cccc3ccccc23)C[C@@]2(C(=O)OC)CCCCC=C12 | 1.4 | inactive | –
34 | CC1(C(=O)NS(=O)(=O)c2ccccc2)CCN1C(=O)C1CCCCC1 (stereo unspecified) | 1.3 | inactive | –
35 | CC(C)NC(=O)C1(C)CCCCN1Cc1cccc(C(F)(F)F)c1 (stereo unspecified) | 1.4 | inactive | –
36 | Cc1cccc(C)c1-n1nnnc1C(CCc1ccccc1)N1CCN(C/C=C/c2ccccc2)CC1 (stereo unspecified) | 1.8 | inactive | –
37 | Cc1ccccc1S(=O)(=O)N1[C@@H](c2cccc(Cl)c2)C(C(=O)OC(C)(C)C)=CC[C@H]1c1ccc(Cl)cc1 | 0.4 | inactive | –
38 | O[C@H]1C[C@H](c2ccc(Cl)cc2)N(Cc2cccs2)C[C@@H]1n1cc(C2CC2)nn1 | 3.6 | – | 19.2% (active)
39 | O=C(Cc1nc2ccccc2[nH]c1=O)c1ccc(Cl)cc1 | 72.3 | – | 347% (active)
40 | CCOc1ccc(Cl)cc1-c1cc(C(=O)NCc2cccs2)[nH]n1 | 1.7 | inactive | –
41 | Cc1ccc(N2C(=O)c3ccccc3C2(O)c2ncc[nH]2)cc1 (stereo unspecified) | 1.1 | inactive | –
42 | CC1CCCCC1NC(=O)COC(=O)Cc1ccc(Cl)cc1 (stereo unspecified) | 1.4 | inactive | –
43 | CCCCNC(=O)OC1CC2CC1[C@H]1CCCCN1C2=O (stereo partly specified) | 0.8 | inactive | –
